Common to all, as to format: functional
Assay [1] relates to Plasmodium falciparum. Briefly: GSK_TCMDC: Inhibition of Plasmodium falciparum 3D7 in whole red blood cells, using parasite LDH activity as an index of growth. Test compounds present at 2uM.
The test system of assay [2] is Plasmodium falciparum. Briefly: GSK_TCMDC: Inhibition of Plasmodium falciparum Dd2 in whole red blood cells, using parasite LDH activity as an index of growth. Test compounds present at 2uM.
A further assay has as its system HepG2. As to the kind of experiment: GSK_TCMDC: Percent inhibition of human HepG2 cell line. Test compounds present at 10uM.

The source of these data is ChEMBL document CHEMBL1157539, “Thousands of chemical starting points for antimalarial lead identification” (Nature, 2010).

A word on the Inhibition: it is the drop in the measured response relative to a control, in per cent. For `CN(C)CCNCc1ccc(-c2cccc(-c3nc4ccccc4[nH]3)c2)cc1.O=C(O)C(F)(F)F`, the values for the Inhibition in the assay with Plasmodium falciparum [1], with Plasmodium falciparum [2] and with HepG2 were 100%, 63% and 31%, respectively.
For `COc1ccc(C2CC(=O)C3=C(C2)NC(C)=C(C(=O)OC2CCCC2)C3c2cccc(O)c2)cc1OC` (stereo unspecified), the Inhibition in the assay on Plasmodium falciparum [1] stood at 100%; in the assay with Plasmodium falciparum [2], 98%; in the assay with HepG2 it was 8%.
Taken in the same sequence, the figures for `COc1cc(NC(=O)c2sc(-c3ccc(Cl)cc3)cc2NC(=O)CN2CC[C@@H](O)C2)ccc1OCCN1CCCC1` were 90%, 79% and 56%.
For `CCNC(=O)Nc1cccc(-c2cccc(-c3nc4cc(C(F)(F)F)ccc4[nH]3)c2)c1`, the figures for the Inhibition in the assay on Plasmodium falciparum [1], in the assay on Plasmodium falciparum [2] and with HepG2 were 91%, 32% and 50%, respectively.
Taken in the same sequence, the figures for `CC(C)N1CCN(c2ccc(OCCCN3CCN(c4cccc(Cl)c4Cl)CC3)c(C(F)(F)F)c2)CC1` were 94%, 37% and 79%.
For the compound `COc1ccc(CNC2Cc3ccccc3C2)cc1-c1ccc(S(=O)(=O)NCc2cccnc2)s1.O=C(O)C(F)(F)F`, the Inhibition in the assay with Plasmodium falciparum [1] is 91%; in the assay with Plasmodium falciparum [2], 18%; with HepG2, 49%.
On to `FC(F)(F)c1cccc2c(NN=Cc3ccccc3)ccnc12`, for which the figures for the Inhibition in the assay on Plasmodium falciparum [1], in the assay with Plasmodium falciparum [2] and in the assay with HepG2 were 100%, 90% and 10%, respectively.
For `Cc1cc(NC(=O)c2cc(S(=O)(=O)N3CCCCC3)ccc2C)no1`, the figures for the Inhibition with Plasmodium falciparum [1], in the assay on Plasmodium falciparum [2] and in the assay with HepG2 were 95%, 29% and 0%, respectively.
Taken in the same sequence, the figures for `CNC(=O)c1cnc(Nc2ccc3[nH]c(=O)[nH]c3c2)nc1Nc1cccc(OC(C)C)c1.O=C(O)C(F)(F)F` were 89%, 94% and 18%.
Taken in the same sequence, the figures for `Clc1nc2ccccn2c1C=Cc1ccc2ccccc2n1` were 86%, 75% and 0%.
Taken in the same sequence, the figures for `O=C(O)C(F)(F)F.O=S(=O)(NCCN1CCCC1)c1ccc(-c2ccc(CN3Cc4ccccc4C3)cc2)s1` were 89%, 18% and 19%.
For the compound `COc1ccc(-c2ccc(NC(=O)c3cccc(Cl)c3)c(F)c2)cc1CNC(C)C.O=C(O)C(F)(F)F`, the Inhibition worked out at 93% with Plasmodium falciparum [1], 14% with Plasmodium falciparum [2] and 19% in the assay with HepG2.
Taken in the same sequence, the figures for `CCCNS(=O)(=O)c1ccc(NC(=O)C(C)Oc2ccc([N+](=O)[O-])cc2)cc1` (stereo unspecified) were 100%, 37% and 3%.
Taken in the same sequence, the figures for `O=C(Nc1ccc(-c2oc(C(=O)NCCc3cccc(Cl)c3)cc2-c2ccncc2)cc1)Nc1cccc(Cl)c1.O=C(O)C(F)(F)F` were 99%, 84% and 13%.
Taken in the same sequence, the figures for `N#Cc1ccc(/C=C/C(=O)NCCCCCN2CCN(C(=O)Nc3ccc(Cl)c(C(F)(F)F)c3)CC2)cc1` were 94%, 0% and 42%.
On to `Cc1cc2c(cc1C(F)(F)F)N(C(=O)Nc1ccc(C(=O)NC3CCN(Cc4ccccc4)C3)cc1)CC2` (stereo unspecified), for which the Inhibition in the assay with Plasmodium falciparum [1] stood at 100%; in the assay with Plasmodium falciparum [2], 48%; in the assay with HepG2, 19%.
Taken in the same sequence, the figures for `COC(=O)c1cccc(CNCc2cccc(-c3ccc(-c4nc5cc(C(F)(F)F)ccc5[nH]4)cc3)c2)c1.O=C(O)C(F)(F)F` were 100%, 83% and 13%.
For the compound `COc1ccc2[nH]ccc(=NN=CC=Cc3ccccc3)c2c1`, the Inhibition is listed as 100% in the assay on Plasmodium falciparum [1], 99% with Plasmodium falciparum [2] and 11% in the assay on HepG2.
Taken in the same sequence, the figures for `Cc1cccc(C)c1/N=C1\NC(=S)N(c2cccc(Cl)c2)C12CCC(C(C)(C)C)CC2` (stereo unspecified) were 87%, 53% and 4%.
As for `CS(=O)(=O)NCCCNCc1cccc(-c2cccc(-c3nc4cc(C(F)(F)F)ccc4[nH]3)c2)c1.O=C(O)C(F)(F)F`, the Inhibition is recorded as 99% in the assay on Plasmodium falciparum [1], 100% in the assay with Plasmodium falciparum [2] and 17% in the assay on HepG2.
Taken in the same sequence, the figures for `CCCc1cc(N2CCC(N3CCCC3)CC2)nc(Nc2ccc(OC)cc2)n1` were 94%, 14% and 15%.
As for `COc1ccc(NC(=O)/C=C/c2ccccc2Cl)cc1OCCN1CCC(Cc2cc3ccccc3[nH]2)CC1.Cl`, the Inhibition in the assay on Plasmodium falciparum [1] came out at 92%; in the assay with Plasmodium falciparum [2] it was 8%; in the assay with HepG2, 56%.
Taken in the same sequence, the figures for `C=CCc1cccc(CN2CCC(c3cc(O)nc(-c4ccccn4)n3)CC2)c1O` were 91%, 75% and 46%.
In the case of `CC(=O)Nc1ccc2[nH]cc(C3CCN(CCC4CCN(C(=O)/C=C/c5ccc(Cl)c(Cl)c5)CC4)CC3)c2n1`, the Inhibition in the assay with Plasmodium falciparum [1] amounted to 100%; in the assay with Plasmodium falciparum [2], 80%; with HepG2, 16%.
Taken in the same sequence, the figures for `CCOc1ccc(C(=O)Nc2cc(Cl)ccc2O)cc1Cl` were 83%, 84% and 11%.
Taken in the same sequence, the figures for `Cc1cc(N[C@@H](Cc2ccccc2)C(=O)NCc2cccs2)nc(NCCc2ccc(F)cc2)n1.O=C(O)C(F)(F)F` were 100%, 83% and 3%.
Taken in the same sequence, the figures for `O=C1COC2(CN1C1CCN(Cc3ccc(O)c(Cl)c3)C1)c1ccccc1-c1ccccc12.O=CO` (stereo unspecified) were 93%, 63% and 5%.
With `CNc1nc(N/N=C/c2cc([N+](=O)[O-])c(Cl)cc2Cl)nc(Nc2cccc(C(F)(F)F)c2)n1`, the Inhibition with Plasmodium falciparum [1] is 100%; in the assay with Plasmodium falciparum [2], 97%; in the assay on HepG2, 13%.
Take `COc1ccc(-c2nc(NC(=O)CSc3ccccc3)sc2C)cc1`: the Inhibition is 94% in the assay with Plasmodium falciparum [1], 31% in the assay on Plasmodium falciparum [2] and 6% in the assay with HepG2.
Taken in the same sequence, the figures for `CC(CN1CCN(C)CC1)C(=O)Nc1ccc(-c2ccc(-c3nc4cc(F)ccc4[nH]3)cc2)cc1` (stereo unspecified) were 100%, 87% and 19%.
Take `CC1CCC(NCc2ccc3c(CNC4CCC(C)CC4)c(O)ccc3c2O)CC1.Cl` (stereo unspecified): the Inhibition in the assay on Plasmodium falciparum [1] was found to be 100%; in the assay on Plasmodium falciparum [2], 99%; with HepG2, 4%.
Taken in the same sequence, the figures for `Oc1cccc(Nc2nc(NCc3ccccc3)c3ccccc3n2)c1` were 95%, 99% and 21%.
With `CNS(=O)(=O)c1ccc2c(c1)nc(C1CCN(CC3CCC(NC(=O)/C=C/c4ccc(Cl)c(Cl)c4)CC3)CC1)n2C` (stereo unspecified), the Inhibition in the assay with Plasmodium falciparum [1] stood at 100%; in the assay with Plasmodium falciparum [2], 96%; with HepG2, 5%.
Taken in the same sequence, the figures for `Clc1cc(Cl)cc(Nc2ccnc(Nc3cc(Cl)cc(Cl)c3)n2)c1` were 99%, 73% and 11%.
Take `OC(c1ccccc1)C1CN(Cc2ccccc2)CCC1(O)c1ccccc1` (stereo unspecified): the Inhibition turned out to be 91% in the assay with Plasmodium falciparum [1], 82% in the assay on Plasmodium falciparum [2] and 4% with HepG2.
Taken in the same sequence, the figures for `FC(F)(F)c1ccc2[nH]c(-c3cccc(-c4ccc(CNCc5ccccc5)cc4)c3)nc2c1.O=C(O)C(F)(F)F` were 100%, 99% and 25%.
Take `Cc1ccc2c(NC(=O)Nc3ccc(N(C)C)cc3)cc(C)nc2c1`: the figures for the Inhibition with Plasmodium falciparum [1], with Plasmodium falciparum [2] and in the assay on HepG2 were 98%, 20% and 0%, respectively.
For `Cc1ccc(NC(=O)c2ccc(N3CCC(c4ccccc4C)CC3)nc2)cc1.O=C(O)C(F)(F)F`, the Inhibition in the assay with Plasmodium falciparum [1] worked out at 83%; in the assay on Plasmodium falciparum [2], 72%; in the assay on HepG2, 49%.
Taken in the same sequence, the figures for `Oc1ccc(Cl)cc1Nc1nc(C(F)(F)F)nc2ccccc12` were 86%, 63% and 16%.
Taken in the same sequence, the figures for `CC1(CCN2CCC(c3c[nH]c4cnccc34)CC2)CCCc2c(Br)cccc2C1=O.Cl` (stereo unspecified) were 100%, 66% and 14%.
Turning to `c1ccn2c(-c3ncnc(NCc4ccc5c(c4)CCO5)n3)cnc2c1`, the Inhibition in the assay with Plasmodium falciparum [1] turned out to be 86%; with Plasmodium falciparum [2], 47%; in the assay with HepG2, 12%.
As for `CC[C@H](C)CNC(=O)c1ccc(-c2cccc(CN3CCC(N4CCCC4)CC3)c2)nc1.O=C(O)C(F)(F)F`, the Inhibition in the assay on Plasmodium falciparum [1] is 91%; in the assay with Plasmodium falciparum [2] it was 7%; in the assay with HepG2, 0%.
For the compound `Cc1cc(NC(c2ccc(Cl)cc2)c2ccc3cccnc3c2O)no1` (stereo unspecified), the figures for the Inhibition in the assay on Plasmodium falciparum [1], in the assay with Plasmodium falciparum [2] and in the assay with HepG2 were 88%, 26% and 50%, respectively.
Taken in the same sequence, the figures for `Br.CC1(C)NC(N)=NC(=N)N1OCCCOc1c(Cl)cc(Cl)cc1Cl` were 94%, 97% and 65%.
Taken in the same sequence, the figures for `O=C(CC1NC(=O)c2ccccc21)Nc1ccc(-c2ccc(-c3nc4cc(C(F)(F)F)ccc4[nH]3)cc2)cc1` (stereo unspecified) were 87%, 70% and 39%.
For `CS(=O)(=O)Nc1ccc2c(C3CCN(CCC4CCN(C(=O)/C=C/c5ccc(Cl)c(Cl)c5)CC4)CC3)c[nH]c2c1`, the Inhibition in the assay on Plasmodium falciparum [1] was found to be 99%; with Plasmodium falciparum [2], 63%; in the assay with HepG2, 35%.
Taken in the same sequence, the figures for `C[C@@H](CC1CCCCC1)OC(=O)N[C@H]1CCN(C#N)C1` were 95%, 83% and 7%.
Taken in the same sequence, the figures for `Cc1ccc(C(NC(=O)c2ccccc2)c2ccc3cccnc3c2O)cc1` (stereo unspecified) were 92%, 72% and 53%.
Taken in the same sequence, the figures for `Br.COc1nc(-n2ccc(=N)cc2)nc2ccccc12` were 90%, 45% and 15%.
`Cl.N#Cc1ccc2c(c1)CCN(CCC1CCC(NC(=O)/C=C/c3ccc(F)c4ccccc34)CC1)CC2` (stereo unspecified): the Inhibition with Plasmodium falciparum [1] was determined as 95%; in the assay with Plasmodium falciparum [2] it was 19%; in the assay on HepG2, 29%.
Taken in the same sequence, the figures for `Cc1cc(C)c(C(=O)Nc2ccc3nc(C)cc(N)c3c2)c(C)c1.Cl` were 84%, 14% and 12%.
Taken in the same sequence, the figures for `O=C(Nc1ccc(OC2CCN(Cc3ccc(F)cc3)C2)cc1)c1cccs1.O=C(O)C(F)(F)F` (stereo unspecified) were 94%, 92% and 2%.
On to `O=C(Nc1ccc2c(c1)OCO2)NC1CCN(c2ccnc(NCc3ccc(F)cc3)n2)CC1`, for which the results for the Inhibition in the assay with Plasmodium falciparum [1], with Plasmodium falciparum [2] and in the assay with HepG2 were 88%, 15% and 33%, respectively.
For the compound `Cc1cccc2nc(-c3cccc(-c4cccc(NC(=O)Nc5ccc(Cl)cc5)c4)c3)[nH]c12`, the values for the Inhibition in the assay on Plasmodium falciparum [1], in the assay on Plasmodium falciparum [2] and in the assay on HepG2 were 100%, 94% and 23%, respectively.
Taken in the same sequence, the figures for `COc1ccc(O)cc1/C=N/Nc1ccnc2cc(Cl)ccc12` were 100%, 92% and 0%.
Taken in the same sequence, the figures for `c1ccc(-c2nc(Nc3nc4ccccc4[nH]3)[nH]c2-c2ccccc2)cc1` were 96%, 61% and 14%.
Take `COc1ccc2nccc([C@@H](O)CN3CCC(NCc4cc5cccc(O)c5c(=O)[nH]4)CC3)c2c1.Cl`: the Inhibition was determined as 99% with Plasmodium falciparum [1], 66% in the assay with Plasmodium falciparum [2] and 8% in the assay with HepG2.
On to `Cc1nnsc1C(=O)Nc1ccc(-c2cccc(-c3nc4cc(C(F)(F)F)ccc4[nH]3)c2)cc1`, for which the values for the Inhibition in the assay with Plasmodium falciparum [1], in the assay on Plasmodium falciparum [2] and with HepG2 were 97%, 36% and 69%, respectively.
In the case of `CC(Cc1ccc(NS(=O)(=O)c2ccc(CC(C)NCCc3cccc(Cl)c3)cc2)cc1)NCCc1cccc(Cl)c1` (stereo unspecified), the figures for the Inhibition in the assay on Plasmodium falciparum [1], with Plasmodium falciparum [2] and in the assay with HepG2 were 100%, 38% and 12%, respectively.
On to `Cc1cccc2nc(-c3cccc(-c4ccc(NC(=O)c5cccc(C(N)=O)c5)cc4)c3)[nH]c12`, for which the Inhibition with Plasmodium falciparum [1] turned out to be 100%; with Plasmodium falciparum [2], 61%; in the assay on HepG2, 25%.
Regarding `COc1cc2nc(NCCn3nc(C)cc3C)nc(NCCc3ccccc3)c2cc1OC`, the Inhibition is listed as 100% in the assay with Plasmodium falciparum [1], 100% in the assay on Plasmodium falciparum [2] and 28% in the assay on HepG2.
Take `Br.Oc1cccc2c1CC(NCc1ccccc1)CC2` (stereo unspecified): the Inhibition in the assay on Plasmodium falciparum [1] stood at 90%; with Plasmodium falciparum [2] it was 24%; with HepG2, 4%.
